“And” between values parts separate entries of the source, which are not always exact repeats. Equal entries are not always repeated. About 79,000 compounds went through this panel and 15% of them were active in at least one assay; those are over-represented in the sample as a whole. The source made the active and inactive calls. No stated cut-off is given here; in the data, active means growth inhibition above about 70%; inactive means the rest.
Legend:
[1] = NCI Yeast Anticancer Drug Screen. Data for the rad52 strain (AID 147);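 further: 0% = growth of vehicle-treated control cultures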; conditions: S. cerevisiae rad52 mutant growth inhibition, stronger effect = higher value
Outline: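 Inhibition of yeast growth, referenced to vehicle controls, was the measured output for a strain with defective DNA damage repair.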

[2] = NCI Yeast Anticancer Drug Screen. Data for the wt1 strain (AID 149);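 further: 0% = growth of vehicle-treated wt1 cultures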; conditions: S. cerevisiae wt1 strain (SPY 50644) growth inhibition, stronger effect = higher value
Outline: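 Using yeast strain wt1, compound-induced growth inhibition was determined against vehicle-treated cultures.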

[3] = NCI Yeast Anticancer Drug Screen. Data for the rad50EPP+ strain (AID 151);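 further: 0% = growth of vehicle-treated control cultures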; conditions: S. cerevisiae rad50 mutant strain, stronger effect = higher value
Outline: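 Genetically defined yeast (rad50EPP+, DNA damage repair alteration) is grown with compound, and inhibition of growth is expressed relative to vehicle-treated controls.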

[4] = NCI Yeast Anticancer Drug Screen. Data for the rad50 strain (AID 155);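 further: 0% = growth of vehicle-only cultures of the same strain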; conditions: S. cerevisiae rad50 strain growth inhibition, stronger effect = higher value
Outline: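 Relative growth inhibition (compound vs vehicle) was measured in yeast with a defined repair-gene alteration.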

[5] = NCI Yeast Anticancer Drug Screen. Data for the mec2-1 strain (AID 157); conditions: S. cerevisiae mec2-1 strain, stronger effect = higher value
Outline: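 Each compound was tested on mec2-1 yeast, a strain altered in DNA damage repair or cell cycle control. Growth inhibition is reported relative to vehicle.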

[6] = NCI Yeast Anticancer Drug Screen. Data for the rad14 strain (AID 159);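 further: 0% = growth of vehicle-treated control cultures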; conditions: S. cerevisiae rad14 strain growth inhibition, stronger effect = higher value
Outline: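 Screen for anticancer potential: a yeast strain altered in DNA damage repair is grown with compound, and reduced growth is quantified against vehicle controls.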

[7] = NCI Yeast Anticancer Drug Screen. Data for the sgs1 mgt1 strain (AID 161);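 further: 0% = growth of cultures given vehicle only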; conditions: S. cerevisiae sgs1 mgt1 strain, stronger effect = higher value
Outline: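 Genetically altered yeast, compound exposure, growth inhibition relative to vehicle.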

[8] = NCI Yeast Anticancer Drug Screen. Data for the CLN2oe strain (AID 163);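 further: 0% = growth of vehicle-only control cultures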; conditions: S. cerevisiae CLN2oe strain, stronger effect = higher value
Outline: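 First, the altered yeast strain was treated with each compound; second, its growth was measured; finally, inhibition was derived by comparison with vehicle controls.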

[9] = NCI Yeast Anticancer Drug Screen. Data for the cln2 rad14 strain (AID 165);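 further: 0% = growth equal to vehicle treated cultures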; conditions: S. cerevisiae cln2 rad14 strain, stronger effect = higher value
Outline: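 Test compounds were added to cln2 rad14 yeast cultures; inhibition of growth was then determined by comparison with vehicle treatment.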

[10] = NCI Yeast Anticancer Drug Screen. Data for the bub3 strain (AID 167); conditions: S. cerevisiae bub3 mutant strain, stronger effect = higher value
Outline: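 Screening used yeast with an engineered genetic alteration affecting cell cycle control. Compound-exposed cultures were compared with vehicle cultures, and reduced growth was taken as inhibition.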

[11] = NCI Yeast Anticancer Drug Screen. Data for the wt2 strain (AID 169);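 further: 0% = growth of vehicle-treated yeast cultures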; conditions: S. cerevisiae wt2 strain growth inhibition, stronger effect = higher value
Outline: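 The panel's yeast strains carry defined changes in DNA repair or cell cycle genes. Each strain is grown with compound, and growth loss is scored relative to vehicle.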

[12] = NCI Yeast Anticancer Drug Screen. Data for the mlh1 strain (AID 171);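 further: 0% = growth of vehicle-treated control cultures of the same strain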; conditions: S. cerevisiae mlh1 strain growth inhibition, stronger effect = higher value
Outline: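 Inhibition values reflect reduced yeast growth in the presence of compound, referenced to vehicle controls, using a strain chosen for its alteration in DNA repair or cell cycle control.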

[13] = NCI Yeast Anticancer Drug Screen. Data for the sgs1 strain (AID 173);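 further: 0% = growth of vehicle-only control cultures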; conditions: S. cerevisiae sgs1 mutant, stronger effect = higher value
Outline: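 Vehicle-treated cultures served as reference for growth inhibition of a yeast strain altered in DNA damage repair or cell cycle control after compound exposure.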

[14] = NCI Yeast Anticancer Drug Screen. Data for the mlh1 rad18 strain (AID 175); conditions: S. cerevisiae mlh1 rad18 strain growth inhibition, stronger effect = higher value
Outline: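 Inhibition values reflect reduced growth of mutant yeast versus vehicle-treated controls following compound exposure; the mutations affect DNA damage repair.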

[15] = NCI Yeast Anticancer Drug Screen. Data for the rad18 strain (AID 177); conditions: S. cerevisiae rad18 mutant growth inhibition, stronger effect = higher value
Outline: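 Steps: expose repair-mutant yeast to compound; measure growth; express as inhibition relative to vehicle control.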

[16] = at 5.0 µM (retest, dose inferred, filed as 0.5)
[17] = at 50.0 µM (retest, dose inferred, filed as 5.0)

Measured: growth inhibition

O=C1c2ccccc2C(=O)c2cc(S(=O)(=O)Nc3ccccc3)ccc21
inactive: [1]; at 1.2 µM 0% | [1]; at 3.7 µM 7% | [1]; at 11.0 µM 16% | [1]; at 33.0 µM 26% | [1]; at 100.0 µM 19% | [2]; at 1.2 µM 5% | [2]; at 3.7 µM 9% | [2]; at 11.0 µM 8% | [2]; at 33.0 µM 9% | [2]; at 100.0 µM 4% | [3]; at 1.2 µM 9% | [3]; at 3.7 µM 21% | [3]; at 11.0 µM 34% | [3]; at 33.0 µM 45% | [3]; at 100.0 µM 47% | [4]; at 1.2 µM 1% | [4]; at 3.7 µM 7% | [4]; [16] 60% | [4]; at 11.0 µM 11% | [4]; at 33.0 µM 23% | [4]; [17] 49% | [4]; at 100.0 µM 22% | [5]; at 1.2 µM -1% | [5]; at 3.7 µM 5% | [5]; [16] 33% | [5]; at 11.0 µM 12% | [5]; at 33.0 µM 21% | [5]; [17] 61% | [5]; at 100.0 µM 19% | [6]; at 1.2 µM -1% | [6]; at 3.7 µM 1% | [6]; at 11.0 µM 7% | [6]; at 33.0 µM 12% | [6]; at 100.0 µM 11% | [7]; [16] 51% | [7]; [17] 61% | [8]; at 1.2 µM -6% | [8]; at 3.7 µM -15% | [8]; at 11.0 µM 5% | [8]; at 33.0 µM 7% | [8]; at 100.0 µM 2% | [9]; [16] 22% | [9]; [17] 37% | [10]; at 1.2 µM 0% | [10]; at 3.7 µM 4% | [10]; [16] 58% | [10]; at 11.0 µM 24% | [10]; at 33.0 µM 33% | [10]; at 100.0 µM 25% | [11]; at 1.2 µM 3% | [11]; at 3.7 µM 6% | [11]; at 11.0 µM 9% | [11]; at 33.0 µM 14% | [11]; at 100.0 µM 8% | [12]; at 1.2 µM 0% | [12]; at 3.7 µM 2% | [12]; at 11.0 µM 10% | [12]; at 33.0 µM 14% | [12]; at 100.0 µM 12% | [13]; at 1.2 µM 2% | [13]; at 3.7 µM 5% | [13]; at 11.0 µM 18% | [13]; at 33.0 µM 22% | [13]; at 100.0 µM 18% | [15]; at 1.2 µM 0% | [15]; at 3.7 µM 2% | [15]; at 11.0 µM 9% | [15]; at 33.0 µM 19% | [15]; at 100.0 µM -78%
active: [4]; at 50.0 µM 96.2% | [5]; at 50.0 µM 91.4% | [7]; at 50.0 µM 96.2% | [9]; at 50.0 µM 92.2% | [10]; [17] 84% | [10]; at 50.0 µM 96.1% | [14]; [16] 77% | [14]; [17] 75% | [14]; at 50.0 µM 97.7%

O=Nn1c2ccccc2c2ccccc21
inactive: [1]; at 1.2 µM -15% | [1]; at 3.7 µM -18% | [1]; at 11.0 µM -22% | [1]; at 33.0 µM 5% | [1]; at 100.0 µM 68% | [2]; at 1.2 µM 2% | [2]; at 3.7 µM 21% | [2]; at 11.0 µM 7% | [2]; at 33.0 µM 9% | [2]; at 100.0 µM 60% | [3]; at 1.2 µM 0% | [3]; at 3.7 µM 18% | [3]; at 11.0 µM 9% | [3]; at 33.0 µM 50% | [4]; at 1.2 µM 12% | [4]; at 3.7 µM -1% | [4]; [16] -13% | [4]; at 11.0 µM -3% | [4]; at 33.0 µM 23% | [4]; [17] 13% | [4]; at 50.0 µM 27.5% and 25.4% | [5]; at 1.2 µM -17% | [5]; at 3.7 µM 2% | [5]; [16] -1% | [5]; at 11.0 µM 1% | [5]; at 33.0 µM 21% | [5]; [17] 9% | [5]; at 50.0 µM 16.7% and 11.6% | [5]; at 100.0 µM 65% | [6]; at 1.2 µM 10% | [6]; at 3.7 µM 6% | [6]; at 11.0 µM 11% | [6]; at 33.0 µM 49% | [7]; [16] 2% | [7]; [17] -10% | [7]; at 50.0 µM 5.25% and 16.6% | [8]; at 1.2 µM 11% | [8]; at 3.7 µM 4% | [8]; at 11.0 µM 11% | [8]; at 33.0 µM 2% | [8]; at 100.0 µM 65% | [9]; [16] 5% | [9]; [17] 67% | [9]; at 50.0 µM 3.15% and 40.1% | [10]; at 1.2 µM -7% | [10]; at 3.7 µM -9% | [10]; [16] -28% | [10]; at 11.0 µM -14% | [10]; at 33.0 µM -3% | [10]; at 50.0 µM 1.5% and 66% | [10]; at 100.0 µM 59% | [11]; at 1.2 µM -46% | [11]; at 3.7 µM -34% | [11]; at 11.0 µM -28% | [11]; at 33.0 µM -15% | [11]; at 100.0 µM 62%
active: [3]; at 100.0 µM 79% | [4]; at 100.0 µM 83% | [6]; at 100.0 µM 92% | [10]; [17] 95%

From PubChem BioAssay (NCI)
